From PubChem BioAssay AID1159580 (chemical genetic matrix, 2015)
Out of some 5,500 compounds screened, about 2,000 (36%) were called active. Not shown: some 18% with an inconclusive outcome. Rule as the data show it: active = normalized growth mostly below about 0.91 (no sharp cut-off); inconclusive = no clear call, values can overlap the other calls; inactive = mostly above about 0.92. The list shows a part of the results.

Assay: chemical genetic growth profiling, strain panel (AID 1159580);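 also: tested at 20 µM; growth read once vehicle control cultures reached saturation at 30 °C; 1 = growth at the plate median or of vehicle wells; lower values mean less growth of the strain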
Conditions: growth OD

Measured: normalized growth

CCN(CC)CCOC(=O)C(c1ccccc1)c1ccccc1
inactive: S. cerevisiae deletion strains, locus YKL068W, hits give low values 0.986 | S. cerevisiae deletion strains, locus YKL085W, strain MDH1 (second series), hits give low values 0.994 | S. cerevisiae deletion strains, locus YKL085W, strain MDH1, hits give low values 0.994 | S. cerevisiae deletion strains, locus YKL160W, strain elf1, hits give low values 0.985 | S. cerevisiae deletion strains, locus YKL190W, strain CNB1, hits give low values 0.989 | S. cerevisiae deletion strains, locus YKR001C, strain vps1, hits give low values 1 | S. cerevisiae deletion strains, locus YKR026C, strain gcn3, hits give low values 0.963 | S. cerevisiae deletion strains, locus YKR091W, strain srl3, hits give low values 0.98 | S. cerevisiae deletion strains, locus YLL001W, strain dnm1, hits give low values 0.952 | S. cerevisiae deletion strains, locus YLL026W, hits give low values 0.971 | S. cerevisiae deletion strains, locus YLL041C, strain sdh2, hits give low values 0.974 | S. cerevisiae deletion strains, locus YLR027C, strain aat2, hits give low values 0.985 | S. cerevisiae deletion strains, locus YLR039C, strain RIC1, hits give low values 1 | S. cerevisiae deletion strains, locus YLR058C, strain SHM2, hits give low values 0.999 | S. cerevisiae deletion strains, locus YLR102C, strain apc9, hits give low values 0.988 | S. cerevisiae deletion strains, locus YLR113W, strain HOG1, hits give low values 0.965 | S. cerevisiae deletion strains, locus YLR221C, strain rsa3, hits give low values 1 | S. cerevisiae deletion strains, locus YLR258W, strain gsy2, hits give low values 0.963 | S. cerevisiae deletion strains, locus YLR262C, strain YPT6 (second series), hits give low values 0.966 | S. cerevisiae deletion strains, locus YLR262C, strain YPT6, hits give low values 1 | S. cerevisiae deletion strains, locus YLR268W, strain sec22, hits give low values 0.984 | S. cerevisiae deletion strains, locus YLR320W, strain mms22, hits give low values 1.01 | S. cerevisiae deletion strains, locus YLR330W, strain CHS5, hits give low values 0.991 | S. cerevisiae deletion strains, locus YLR342W, strain FKS1 (second series), hits give low values 0.988 | S. cerevisiae deletion strains, locus YLR342W, strain FKS1, hits give low values 0.968 | S. cerevisiae deletion strains, locus YLR357W, strain rsc2, hits give low values 0.982 | S. cerevisiae deletion strains, locus YLR370C, strain arc18, hits give low values 0.945 | S. cerevisiae deletion strains, locus YLR371W, strain rom2, hits give low values 1 | S. cerevisiae deletion strains, locus YLR384C, strain iki3, hits give low values 0.97 | S. cerevisiae deletion strains, locus YLR418C, strain cdc73, hits give low values 0.961 | S. cerevisiae deletion strains, locus YML016C, strain PPZ1, hits give low values 0.998 | S. cerevisiae deletion strains, locus YML032C, strain rad52, hits give low values 1 | S. cerevisiae deletion strains, locus YML120C, strain ndi1, hits give low values 0.961 | S. cerevisiae deletion strains, locus YML124C, strain tub3, hits give low values 0.992 | S. cerevisiae deletion strains, locus YMR058W, strain fet3, hits give low values 0.97 | S. cerevisiae deletion strains, locus YMR078C, strain ctf18, hits give low values 0.983 | S. cerevisiae deletion strains, locus YMR125W, strain sto1, hits give low values 0.949 | S. cerevisiae deletion strains, locus YMR129W, hits give low values 0.975 | S. cerevisiae deletion strains, locus YMR205C, strain PFK2, hits give low values 0.971 | S. cerevisiae deletion strains, locus YMR223W, strain ubp8, hits give low values 0.98 | S. cerevisiae deletion strains, locus YMR231W, strain pep5, hits give low values 0.977 | S. cerevisiae deletion strains, locus YMR263W, strain SAP30, hits give low values 0.991 | S. cerevisiae deletion strains, locus YMR307W, strain GAS1, hits give low values 1.02 | S. cerevisiae deletion strains, locus YNL067W, strain RPL9B, hits give low values 1.01 | S. cerevisiae deletion strains, locus YNL071W, strain lat1, hits give low values 0.973 | S. cerevisiae deletion strains, locus YNL128W, strain TEP1, hits give low values 0.968 | S. cerevisiae deletion strains, locus YNL183C, strain NPR1, hits give low values 0.94 | S. cerevisiae deletion strains, locus YNL209W, strain ssb2, hits give low values 0.969 | S. cerevisiae deletion strains, locus YNL233W, strain BNI4, hits give low values 1.03 | S. cerevisiae deletion strains, locus YNL248C, strain rpa49, hits give low values 0.976 | S. cerevisiae deletion strains, locus YNL250W, strain rad50, hits give low values 0.99 | S. cerevisiae deletion strains, locus YNL271C, strain bni1, hits give low values 0.984 | S. cerevisiae deletion strains, locus YNL298W, strain CLA4, hits give low values 0.982 | S. cerevisiae deletion strains, locus YNL307C, strain MCK1, hits give low values 0.998 | S. cerevisiae deletion strains, locus YNL322C, strain KRE1 (second series), hits give low values 0.96 | S. cerevisiae deletion strains, locus YNL322C, strain KRE1, hits give low values 0.987 | S. cerevisiae deletion strains, locus YNR049C, strain mso1, hits give low values 0.96 | S. cerevisiae deletion strains, locus YNR052C, strain pop2, hits give low values 0.98 | S. cerevisiae deletion strains, locus YOL006C, strain TOP1, hits give low values 1.04 | S. cerevisiae deletion strains, locus YOL012C, strain htz1 0.836 | S. cerevisiae deletion strains, locus YOL147C, strain pex11, hits give low values 0.994 | S. cerevisiae deletion strains, locus YOR001W, strain rrp6, hits give low values 0.979 | S. cerevisiae deletion strains, locus YOR061W, strain CKA2, hits give low values 0.999 | S. cerevisiae deletion strains, locus YOR069W, strain VPS5, hits give low values 0.989 | S. cerevisiae deletion strains, locus YOR070C, strain gyp1, hits give low values 0.974 | S. cerevisiae deletion strains, locus YOR080W, strain dia2, hits give low values 0.957 | S. cerevisiae deletion strains, locus YOR083W, strain WHI5, hits give low values 0.977 | S. cerevisiae deletion strains, locus YOR106W, strain vam3, hits give low values 0.967 | S. cerevisiae deletion strains, locus YOR136W, strain idh2, hits give low values 0.993 | S. cerevisiae deletion strains, locus YOR144C, strain elg1, hits give low values 1 | S. cerevisiae deletion strains, locus YOR184W, strain ser1, hits give low values 0.982 | S. cerevisiae deletion strains, locus YOR231W, strain MKK1, hits give low values 0.989 | S. cerevisiae deletion strains, locus YOR265W, strain rbl2, hits give low values 0.968 | S. cerevisiae deletion strains, locus YOR270C, strain vph1, hits give low values 0.941 | S. cerevisiae deletion strains, locus YOR290C, strain snf2, hits give low values 0.975 | S. cerevisiae deletion strains, locus YOR316C, strain cot1, hits give low values 0.986 | S. cerevisiae deletion strains, locus YPL051W, strain arl3, hits give low values 0.978 | S. cerevisiae deletion strains, locus YPL055C, strain LGE1, hits give low values 1.02 | S. cerevisiae deletion strains, locus YPL078C, strain atp4, hits give low values 0.965 | S. cerevisiae deletion strains, locus YPL106C, strain sse1, hits give low values 0.931 | S. cerevisiae deletion strains, locus YPL240C, strain hsp82, hits give low values 0.958 | S. cerevisiae deletion strains, locus YPL241C, strain CIN2, hits give low values 0.991 | S. cerevisiae deletion strains, locus YPL256C, strain CLN2, hits give low values 0.971 | S. cerevisiae deletion strains, locus YPR119W, strain clb2, hits give low values 1 | S. cerevisiae deletion strains, locus YPR141C, strain kar3, hits give low values 0.989 | S. cerevisiae deletion strains, locus YPR163C, strain tif3, hits give low values 0.996 | S. cerevisiae deletion strains, locus YPR167C, strain met16, hits give low values 0.987 | S. cerevisiae deletion strains, strain wtn01, hits give low values 0.969 | S. cerevisiae strains, strain wild type, hits give low values 0.992
